Experimental data: the supplement of paper PMC10849652
Of roughly 7,900 targets only a part is listed; those with a hit were picked by preference. About 0.6% of all pairs of compound and target were hits.

How the values were obtained:
Experiment in all cases: log2 fold change, soluble protein after heating vs DMSO (PISA); higher = thermal stabilisation; K562 cells, 10 uM, 30 min; active = over 0.2 and 3.5 SD of the protein, either way, in both replicates (recomputed)
[1] = compound: C#Cc1cccc(Nc2ncnc3cc(OCCOC)c(OCCOC)cc23)c1 [erlotinib]
In short: (§1)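 Thermal stability values are relative to control samples and come from duplicates. They are expressed as log2 fold changes. For measurement, K562 cells (2×10^6 cells/mL) received 10 μM compound for 30 min, and aliquots were heated for 3 min over 48°C-58°C, pooled, and extracted at 4°C in PBS with 0.5% NP-40. Soluble protein, the supernatant after 21,000xg for 90 min, was quantified by TMTpro 16plex LC-MS/MS with equalised channel sums.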

[2] = compound: C/C(=N\NC(=O)C1=CC(=CC=C1)S(=O)(=O)N2CCOCC2)/C3=C(C=CC(=C3)Cl)O
In short: as §1

[3] = compound: C1=CC(=C(C=C1Cl)C2=NC3=NC=CN=C3C(=N2)NC4=CC=NC=C4)F
In short: as §1

[4] = compound: C1=CC(=CC=C1C2=NC3=C(N2)C=C(C=C3)C(=O)N)OC4=CC=C(C=C4)Cl
In short: as §1

[5] = compound: C1=CC2=C(C=CC(=C2)/C=C\3/C(=O)NC(=NCC4=CC=CS4)S3)N=C1
In short: as §1

[6] = compound: C1=CC2=NC=CN=C2C=C1/C=C/3\C(=O)NC(=O)S3
In short: as §1

[7] = compound: C1=CC=C(C=C1)C2=NC(=C(N2)C3=CC=NC=C3)C4=CC(=C(C=C4)Cl)O
In short: as §1

[8] = compound: C1=CC=C2C(=C1)C3=NNC4=CC=CC(=C43)C2=O
In short: as §1

[9] = compound: C1CCN(C1)C(=O)NC2=CC=CC(=C2)NC3=NC=C(C(=N3)NCCC4=CN=CN4)Br
In short: as §1

[10] = compound: C1CN(CCC1(CC2=CC=C(C=C2)Cl)N)C3=NC=NC4=C3C=CN4
In short: as §1

[11] = compound: C1COCCN1CCN2C3=CC=CC=C3N=C2NC(=O)C4=CC(=CC=C4)[N+](=O)[O-] [IRAK-1-4 Inhibitor I]
In short: as §1

[12] = compound: C=CC(=O)N1CCC[C@@H](n2nc(-c3ccc(Oc4ccccc4)cc3)c3c(N)ncnc32)C1 [ibrutinib]
In short: as §1

[13] = compound: CC(=O)c1cnc2ccc(-c3cc(Cl)c(O)c(Cl)c3)nc2c1N[C@H]1CC[C@H](CN(C)C)CC1
In short: as §1

[14] = compound: CC(C)(C)Cn1c(N)nc2ccc(-c3[nH]c(C(C)(C)C)nc3-c3ccc(F)cc3)nc21 [ralimetinib]
In short: as §1

[15] = compound: CC(C)(O)CC(=O)NCCn1ccc2ncnc(Nc3ccc(Oc4cccc(C(F)(F)F)c4)c(Cl)c3)c21
In short: as §1

[16] = compound: CC(C)C1=C2N=C(C=C(N2N=C1)NCC3=CC=CC=C3)NCCCCCCN
In short: as §1

[17] = compound: CC(C)C[C@@H](C=O)NC(=O)[C@H](CC(C)C)NC(=O)[C@H](CC(C)C)NC(=O)OCc1ccccc1
In short: as §1

[18] = compound: CC(C)N(C[C@H]1O[C@@H](n2cnc3c(N)ncnc32)[C@H](O)[C@@H]1O)[C@H]1C[C@@H](CCc2nc3cc(C(C)(C)C)ccc3[nH]2)C1 [pinometostat]
In short: as §1

[19] = compound: CC1=C(C(CC(=O)N1)C2=CC=C(C=C2)C(F)(F)F)C(=O)NC3=C(C=C4C(=C3)C=NN4)F
In short: as §1

[20] = compound: CC1=C(C2=C(C=C1)C(=O)C3=CC=CC=C3N2CCCN)C
In short: as §1

Sequence of UniProt Q9UI26 (Q9UI26 whole entry, looked up): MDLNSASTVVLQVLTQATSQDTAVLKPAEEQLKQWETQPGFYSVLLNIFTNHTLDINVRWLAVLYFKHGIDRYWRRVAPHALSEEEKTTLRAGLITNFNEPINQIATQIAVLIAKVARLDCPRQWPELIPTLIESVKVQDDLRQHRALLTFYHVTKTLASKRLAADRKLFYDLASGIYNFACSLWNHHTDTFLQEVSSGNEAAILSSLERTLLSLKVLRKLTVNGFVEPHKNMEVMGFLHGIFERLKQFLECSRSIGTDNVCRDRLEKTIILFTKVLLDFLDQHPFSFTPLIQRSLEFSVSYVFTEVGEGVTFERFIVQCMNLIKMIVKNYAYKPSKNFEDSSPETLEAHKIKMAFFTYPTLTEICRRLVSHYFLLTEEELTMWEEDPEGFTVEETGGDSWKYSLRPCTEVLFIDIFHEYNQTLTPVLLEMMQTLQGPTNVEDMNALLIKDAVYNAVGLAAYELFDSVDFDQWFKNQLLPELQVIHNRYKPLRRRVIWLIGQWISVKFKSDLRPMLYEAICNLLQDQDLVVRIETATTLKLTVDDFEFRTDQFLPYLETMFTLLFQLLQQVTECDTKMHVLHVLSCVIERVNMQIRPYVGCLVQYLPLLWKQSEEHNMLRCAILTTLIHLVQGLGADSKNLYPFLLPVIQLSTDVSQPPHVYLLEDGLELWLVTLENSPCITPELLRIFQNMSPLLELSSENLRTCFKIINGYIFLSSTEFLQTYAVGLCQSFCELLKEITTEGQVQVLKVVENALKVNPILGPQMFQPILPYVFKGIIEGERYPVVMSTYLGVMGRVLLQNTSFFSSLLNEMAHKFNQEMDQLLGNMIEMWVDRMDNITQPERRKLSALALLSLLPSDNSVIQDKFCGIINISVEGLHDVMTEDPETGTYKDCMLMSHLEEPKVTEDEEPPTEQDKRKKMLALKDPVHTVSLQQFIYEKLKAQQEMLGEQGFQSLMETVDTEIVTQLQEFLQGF
Sequence of UniProt Q7L2J0 (Q7L2J0 whole entry, looked up): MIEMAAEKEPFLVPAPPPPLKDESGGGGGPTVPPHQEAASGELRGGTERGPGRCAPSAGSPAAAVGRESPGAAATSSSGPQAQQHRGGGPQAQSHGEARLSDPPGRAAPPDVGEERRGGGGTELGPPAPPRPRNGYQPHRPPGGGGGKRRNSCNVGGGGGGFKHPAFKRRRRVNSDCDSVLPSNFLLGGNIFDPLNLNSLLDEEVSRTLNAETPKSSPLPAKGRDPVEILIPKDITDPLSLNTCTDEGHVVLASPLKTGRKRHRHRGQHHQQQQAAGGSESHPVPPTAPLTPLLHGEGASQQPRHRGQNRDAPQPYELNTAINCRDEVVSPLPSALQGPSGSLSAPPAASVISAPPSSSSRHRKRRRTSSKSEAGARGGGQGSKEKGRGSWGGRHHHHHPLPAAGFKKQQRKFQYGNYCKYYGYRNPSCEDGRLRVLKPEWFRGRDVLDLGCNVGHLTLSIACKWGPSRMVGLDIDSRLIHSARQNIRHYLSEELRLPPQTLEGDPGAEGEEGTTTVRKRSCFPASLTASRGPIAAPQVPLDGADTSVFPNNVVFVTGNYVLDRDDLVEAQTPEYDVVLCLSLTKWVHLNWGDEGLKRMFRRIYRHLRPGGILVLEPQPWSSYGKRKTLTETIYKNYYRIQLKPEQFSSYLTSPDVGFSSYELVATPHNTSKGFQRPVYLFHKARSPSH
Sequence of UniProt Q6N075 (Q6N075 whole entry, looked up): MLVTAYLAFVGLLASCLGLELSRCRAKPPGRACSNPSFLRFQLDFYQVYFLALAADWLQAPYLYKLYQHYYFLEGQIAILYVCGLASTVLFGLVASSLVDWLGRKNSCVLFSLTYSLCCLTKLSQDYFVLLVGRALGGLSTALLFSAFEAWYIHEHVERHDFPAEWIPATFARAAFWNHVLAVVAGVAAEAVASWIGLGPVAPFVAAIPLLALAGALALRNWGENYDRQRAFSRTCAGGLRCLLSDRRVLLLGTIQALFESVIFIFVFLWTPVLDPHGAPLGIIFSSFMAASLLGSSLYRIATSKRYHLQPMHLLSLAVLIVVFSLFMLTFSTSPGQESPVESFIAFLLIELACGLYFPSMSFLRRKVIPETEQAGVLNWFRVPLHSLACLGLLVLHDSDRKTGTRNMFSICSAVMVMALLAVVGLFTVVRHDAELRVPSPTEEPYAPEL
Sequence of UniProt Q32MZ4 (Q32MZ4 whole entry, looked up): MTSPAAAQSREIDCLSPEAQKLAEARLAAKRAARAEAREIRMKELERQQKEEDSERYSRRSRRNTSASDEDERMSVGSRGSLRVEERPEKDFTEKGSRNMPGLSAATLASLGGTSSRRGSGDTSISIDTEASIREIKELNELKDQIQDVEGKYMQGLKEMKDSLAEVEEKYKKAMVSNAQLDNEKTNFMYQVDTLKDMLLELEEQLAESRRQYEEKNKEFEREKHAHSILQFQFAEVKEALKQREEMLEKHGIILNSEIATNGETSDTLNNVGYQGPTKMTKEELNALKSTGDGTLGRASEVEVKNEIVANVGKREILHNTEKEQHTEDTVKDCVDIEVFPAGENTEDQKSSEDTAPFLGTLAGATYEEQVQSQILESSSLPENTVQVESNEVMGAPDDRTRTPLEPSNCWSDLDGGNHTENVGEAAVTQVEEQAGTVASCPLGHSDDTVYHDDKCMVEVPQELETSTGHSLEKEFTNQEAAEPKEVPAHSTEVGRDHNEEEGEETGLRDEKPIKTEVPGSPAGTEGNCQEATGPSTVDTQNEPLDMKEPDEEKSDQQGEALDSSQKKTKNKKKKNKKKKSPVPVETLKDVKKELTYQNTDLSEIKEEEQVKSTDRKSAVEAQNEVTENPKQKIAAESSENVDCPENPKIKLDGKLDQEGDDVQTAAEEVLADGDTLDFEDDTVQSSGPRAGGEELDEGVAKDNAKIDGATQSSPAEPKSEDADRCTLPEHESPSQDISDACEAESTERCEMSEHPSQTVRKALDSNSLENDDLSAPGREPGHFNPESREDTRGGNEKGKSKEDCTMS
Sequence of UniProt P46734 (P46734 whole entry, looked up): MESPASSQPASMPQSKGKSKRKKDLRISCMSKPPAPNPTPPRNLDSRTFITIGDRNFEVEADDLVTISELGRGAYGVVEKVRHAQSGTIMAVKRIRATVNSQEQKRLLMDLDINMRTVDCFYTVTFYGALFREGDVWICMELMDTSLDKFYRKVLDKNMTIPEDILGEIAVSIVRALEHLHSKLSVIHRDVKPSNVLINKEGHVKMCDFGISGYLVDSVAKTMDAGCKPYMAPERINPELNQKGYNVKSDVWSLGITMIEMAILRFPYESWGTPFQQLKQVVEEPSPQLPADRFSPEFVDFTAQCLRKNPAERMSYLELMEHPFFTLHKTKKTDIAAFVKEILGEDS
Sequence of UniProt O95373 (O95373 whole entry, looked up): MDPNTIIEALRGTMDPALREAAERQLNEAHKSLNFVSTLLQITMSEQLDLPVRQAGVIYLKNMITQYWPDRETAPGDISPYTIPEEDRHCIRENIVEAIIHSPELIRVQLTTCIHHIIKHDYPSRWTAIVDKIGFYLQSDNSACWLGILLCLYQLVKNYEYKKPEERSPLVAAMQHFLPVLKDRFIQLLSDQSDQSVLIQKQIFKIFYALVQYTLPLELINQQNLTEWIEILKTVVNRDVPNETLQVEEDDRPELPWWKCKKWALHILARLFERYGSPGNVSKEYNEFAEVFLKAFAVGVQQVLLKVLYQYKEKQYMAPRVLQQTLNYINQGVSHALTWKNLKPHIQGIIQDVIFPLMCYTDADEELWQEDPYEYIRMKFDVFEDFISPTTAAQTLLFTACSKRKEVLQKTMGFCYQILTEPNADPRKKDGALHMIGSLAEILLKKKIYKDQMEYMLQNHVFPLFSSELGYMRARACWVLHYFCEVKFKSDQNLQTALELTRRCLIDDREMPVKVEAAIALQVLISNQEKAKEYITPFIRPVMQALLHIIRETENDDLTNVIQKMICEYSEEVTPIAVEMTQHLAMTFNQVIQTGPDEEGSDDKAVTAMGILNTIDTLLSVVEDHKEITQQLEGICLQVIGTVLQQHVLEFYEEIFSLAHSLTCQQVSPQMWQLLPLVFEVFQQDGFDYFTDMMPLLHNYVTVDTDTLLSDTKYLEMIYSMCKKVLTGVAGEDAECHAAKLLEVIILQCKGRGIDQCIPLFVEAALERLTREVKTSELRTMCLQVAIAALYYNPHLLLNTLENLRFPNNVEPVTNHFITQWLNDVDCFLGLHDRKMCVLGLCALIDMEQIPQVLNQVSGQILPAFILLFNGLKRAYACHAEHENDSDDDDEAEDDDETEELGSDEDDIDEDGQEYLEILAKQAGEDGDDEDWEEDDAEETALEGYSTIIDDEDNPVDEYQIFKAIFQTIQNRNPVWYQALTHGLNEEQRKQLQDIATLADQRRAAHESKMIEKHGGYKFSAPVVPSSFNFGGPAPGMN
Sequence of UniProt Q96AQ8 (Q96AQ8 whole entry, looked up): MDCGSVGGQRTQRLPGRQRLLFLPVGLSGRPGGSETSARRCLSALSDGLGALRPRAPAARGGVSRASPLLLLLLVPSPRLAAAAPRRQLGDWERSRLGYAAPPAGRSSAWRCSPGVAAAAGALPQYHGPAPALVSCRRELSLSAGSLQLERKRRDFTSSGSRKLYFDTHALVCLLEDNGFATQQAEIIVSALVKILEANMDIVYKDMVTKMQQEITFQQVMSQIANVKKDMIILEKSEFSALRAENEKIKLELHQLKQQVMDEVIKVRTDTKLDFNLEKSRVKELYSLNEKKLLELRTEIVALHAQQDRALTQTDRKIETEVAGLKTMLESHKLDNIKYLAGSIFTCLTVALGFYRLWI
Sequence of UniProt Q8NC54 (Q8NC54 whole entry, looked up): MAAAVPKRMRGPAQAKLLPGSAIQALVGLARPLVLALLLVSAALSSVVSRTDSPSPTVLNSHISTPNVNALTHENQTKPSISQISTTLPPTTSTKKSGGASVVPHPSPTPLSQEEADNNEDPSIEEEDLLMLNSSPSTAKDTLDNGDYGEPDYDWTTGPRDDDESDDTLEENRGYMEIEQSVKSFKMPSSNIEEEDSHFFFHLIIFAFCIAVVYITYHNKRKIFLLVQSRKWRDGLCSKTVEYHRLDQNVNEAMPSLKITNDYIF

Target | log2 fold change [1] | log2 fold change [2] | log2 fold change [3] | log2 fold change [4] | log2 fold change [5] | log2 fold change [6] | log2 fold change [7] | log2 fold change [8] | log2 fold change [9] | log2 fold change [10] | log2 fold change [11] | log2 fold change [12] | log2 fold change [13] | log2 fold change [14] | log2 fold change [15] | log2 fold change [16] | log2 fold change [17] | log2 fold change [18] | log2 fold change [19] | log2 fold change [20]
MFN1 (UniProt Q8IWA4) | -0.002 (inactive) | -0.026 (inactive) | 0.042 (inactive) | 0.001 (inactive) | 0.07 (inactive) | 0.347 (inactive) | -0.016 (inactive) | -0.015 (inactive) | 0.025 (inactive) | -0.039 (inactive) | 0.057 (inactive) | -0.009 (inactive) | -0.047 (inactive) | -0.027 (inactive) | -0.043 (inactive) | -0.607 (active) | 0.078 (inactive) | 0.018 (inactive) | 0.015 (inactive) | 0.098 (inactive)
IPO11 isoform 2 (UniProt Q9UI26) | -0.063 (inactive) | 0.066 (inactive) | 0.074 (inactive) | 0.013 (inactive) | 0.016 (inactive) | 0.038 (inactive) | 0.011 (inactive) | -0.023 (inactive) | 0.001 (inactive) | -0.009 (inactive) | 0.011 (inactive) | -0.014 (inactive) | 0.039 (inactive) | -0.016 (inactive) | -0.095 (inactive) | 0.018 (inactive) | -0.039 (inactive) | -0.035 (inactive) | 0.002 (inactive) | -0.018 (inactive)
KIAA1324L (UniProt A8MWY0) | 0.036 (inactive) | -0.077 (inactive) | 0.003 (inactive) | 0.05 (inactive) | 0.092 (inactive) | -0.068 (inactive) | 0.003 (inactive) | -0.042 (inactive) | -0.03 (inactive) | 0.064 (inactive) | 0.027 (inactive) | -0.056 (inactive) | -0.052 (inactive) | -0.024 (inactive) | -0.038 (inactive) | 0.024 (inactive) | 0 (inactive) | -0.008 (inactive) | 0.034 (inactive) | -0.037 (inactive)
LRRFIP1 (UniProt Q32MZ4) | 0.072 (inactive) | -0.045 (inactive) | -0.027 (inactive) | 0.018 (inactive) | -0.01 (inactive) | 0.052 (inactive) | -0.024 (inactive) | -0.042 (inactive) | 0.056 (inactive) | 0.041 (inactive) | 0.014 (inactive) | 0.019 (inactive) | 0.027 (inactive) | -0.003 (inactive) | 0.063 (inactive) | 0.084 (inactive) | 0.011 (inactive) | 0 (inactive) | 0 (inactive) | -0.043 (inactive)
MCUR1 (UniProt Q96AQ8) | -0.012 (inactive) | -0.03 (inactive) | 0.055 (inactive) | 0.003 (inactive) | 0.053 (inactive) | -0.006 (inactive) | 0.102 (inactive) | 0.005 (inactive) | -0.023 (inactive) | 0.063 (inactive) | 0.011 (inactive) | 0.041 (inactive) | -0.077 (inactive) | 0.118 (inactive) | -0.018 (inactive) | 0.065 (inactive) | -0.242 (active) | -0.059 (inactive) | 0.015 (inactive) | -0.002 (inactive)
MFSD5 isoform 2 (UniProt Q6N075) | 0.147 (inactive) | 0.057 (inactive) | 0.041 (inactive) | 0.115 (inactive) | -0.061 (inactive) | 0.038 (inactive) | -0.144 (inactive) | 0.109 (inactive) | 0.014 (inactive) | 0.034 (inactive) | -0.068 (inactive) | -0.016 (inactive) | -0.007 (inactive) | 0.019 (inactive) | -0.017 (inactive) | -0.053 (inactive) | 0.003 (inactive) | 0.049 (inactive) | 0.039 (inactive) | -0.061 (inactive)
LUZP1 (UniProt Q86V48) | -0.094 (inactive) | -0.035 (inactive) | -0.328 (inactive) | -0.01 (inactive) | -0.131 (inactive) | -0.095 (inactive) | -0.091 (inactive) | -0.187 (inactive) | -0.06 (inactive) | -0.297 (inactive) | -0.136 (inactive) | -0.074 (inactive) | 0.275 (inactive) | 0.08 (inactive) | 0.114 (inactive) | 0.019 (inactive) | 0.139 (inactive) | 0.113 (inactive) | 0.124 (inactive) | 0.079 (inactive)
IPO13 (UniProt O94829) | -0.045 (inactive) | -0.018 (inactive) | 0.05 (inactive) | -0.037 (inactive) | 0.025 (inactive) | 0.021 (inactive) | -0.059 (inactive) | -0.033 (inactive) | 0.013 (inactive) | -0.062 (inactive) | -0.005 (inactive) | -0.1 (inactive) | 0.066 (inactive) | 0.103 (inactive) | -0.226 (inactive) | -0.281 (active) | 0.002 (inactive) | 0.015 (inactive) | -0.026 (inactive) | -0.04 (inactive)
MAPK14 isoform 2 (UniProt Q16539) | 0.313 (inactive) | -0.051 (inactive) | 0.936 (active) | -0.136 (inactive) | 0.01 (inactive) | -0.013 (inactive) | 1 (active) | 0.207 (inactive) | 0.021 (inactive) | -0.102 (inactive) | -0.011 (inactive) | 0.001 (inactive) | 1.01 (active) | 1.48 (active) | -0.096 (inactive) | -0.218 (inactive) | -0.089 (inactive) | -0.141 (inactive) | -0.152 (inactive) | -0.013 (inactive)
MAP2K3 isoform 3 (UniProt P46734) | -0.011 (inactive) | 0.05 (inactive) | 0.002 (inactive) | 0.009 (inactive) | 0.036 (inactive) | 0.017 (inactive) | 0.046 (inactive) | -0.057 (inactive) | 0.016 (inactive) | -0.006 (inactive) | 0.012 (inactive) | 0.032 (inactive) | -0.457 (active) | 0.02 (inactive) | 0.059 (inactive) | -0.035 (inactive) | -0.022 (inactive) | -0.012 (inactive) | 0.064 (inactive) | -0.032 (inactive)
LRBA, A0A494BZW2 | 0.111 (inactive) | 0.022 (inactive) | 0.283 (inactive) | 0.124 (inactive) | -0.055 (inactive) | 0.061 (inactive) | -0.105 (inactive) | -0.013 (inactive) | 0.097 (inactive) | 0.189 (inactive) | 0.02 (inactive) | 0.018 (inactive) | -0.009 (inactive) | 0.01 (inactive) | 0 (inactive) | -0.436 (inactive) | 0.041 (inactive) | 0.076 (inactive) | 0.006 (inactive) | -0.237 (inactive)
LEMD2 (UniProt Q8NC56) | 0.04 (inactive) | 0.007 (inactive) | -0.054 (inactive) | -0.002 (inactive) | 0.11 (inactive) | 0.001 (inactive) | 0.042 (inactive) | 0.008 (inactive) | -0.016 (inactive) | 0.046 (inactive) | 0.015 (inactive) | 0.082 (inactive) | -0.066 (inactive) | -0.02 (inactive) | -0.024 (inactive) | -0.63 (active) | 0.022 (inactive) | -0.014 (inactive) | -0.051 (inactive) | 0.131 (inactive)
MEPCE (UniProt Q7L2J0) | 0.063 (inactive) | 0.064 (inactive) | -0.022 (inactive) | -0.002 (inactive) | 0.039 (inactive) | -0.01 (inactive) | 0.103 (inactive) | 0.024 (inactive) | -0.049 (inactive) | -0.047 (inactive) | 0.088 (inactive) | 0.023 (inactive) | 0.166 (inactive) | 0.108 (inactive) | 0.026 (inactive) | -0.16 (inactive) | 0 (inactive) | 0.098 (inactive) | -0.026 (inactive) | -0.31 (active)
KCT2 (UniProt Q8NC54) | 0.069 (inactive) | 0.019 (inactive) | 0.064 (inactive) | 0.061 (inactive) | -0.005 (inactive) | 0.075 (inactive) | 0.096 (inactive) | -0.005 (inactive) | -0.028 (inactive) | 0.056 (inactive) | 0.039 (inactive) | 0.029 (inactive) | -0.04 (inactive) | -0.014 (inactive) | 0.004 (inactive) | -0.118 (inactive) | -0.011 (inactive) | 0.009 (inactive) | 0.035 (inactive) | -0.035 (inactive)
IPO7 (UniProt O95373) | -0.015 (inactive) | 0.078 (inactive) | 0.034 (inactive) | -0.003 (inactive) | 0.01 (inactive) | 0.056 (inactive) | 0.026 (inactive) | -0.019 (inactive) | -0.004 (inactive) | -0.05 (inactive) | 0 (inactive) | -0.063 (inactive) | -0.021 (inactive) | 0.032 (inactive) | -0.153 (inactive) | -0.309 (active) | -0.069 (inactive) | 0.012 (inactive) | 0 (inactive) | -0.221 (active)
